Source: PubChem (National Center for Advancing Translational Sciences (NCATS))
Cycloheximide cs – counter-screen for Shiga toxin inhibitors: cycloheximide protein synthesis inhibition; 300,000 tested, 12% active; AID 2314; cell reporter, cycloheximide protein synthesis inhibition counterscreen; max response, %; in the data active means max response mostly above about 13%, no sharp cut-off; inactive means mostly below about 14%; further: read at 38.3 µM for the half of the compounds with a filed dose; 0% is about no effect
Shiga toxin inh – blocks Shiga toxin action in Vero cells | Vero cells, Shiga toxin protein synthesis inhibition reporter | inhibition, % at 38.7 µM | 290,000 tested, 9.2% active | AID 2315; in the data active means inhibition mostly above about 28%, no sharp cut-off; inactive means mostly below about 43%; further: 0% is about no effect
NS1 function inh – inhibitors of influenza NS1 protein function; AID 2326; Potency, µM (highest dose often 46.1 µM), without a hit: top-dose activity, positive = more growth; 270,000 tested, 0.4% active; further: potency means the concentration at half of the fitted maximal effect; actives are rising curves; nearly all actives have a fitted effect of over 50% in size
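Recovery from NS1-induced slow growth read by OD600 in budding yeast switched to galactose assay medium (pH 6.0, -URA) at 1:100 dilution. Compound 23 nl per well; the matching strain lacking NS1 serves as control.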
Pf growth 96h – P. falciparum growth inhibition at 96 hours; P. falciparum luciferase reporter growth, 96 h; Potency, µM (doses to about 28.7 µM), for inactives: top-dose activity change, negative = inhibition, actives largely listed as inhibitors; 320,000 tested, 6.9% active; active means well fitted inhibition curve with a large enough effect; inconclusive means small, poorly fitted or top-dose-only effect, or another doubt; inactive means no such curve, though single readings can be large or run the other way; further: potency means the concentration at half of the fitted maximal effect; on the % scale 0 is the no-effect control and ±100 the full control effect
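Erythrocytes infected with luciferase-expressing P. falciparum were dispensed at 2% hematocrit and 0.05% parasitemia (final), then incubated with compounds 96 hours at 37 C in 5% CO2. Luminescence after detection reagent addition reported growth.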
Pf growth 48h – P. falciparum growth inhibition at 48 hours (one generation). P. falciparum luciferase growth in erythrocytes, 48 h. 310,000 tested, 5.9% active. Potency, µM (highest dose often 28.7 µM), without a hit: at the top dose activity change, negative = inhibition, actives largely listed as inhibitors; active means well fitted inhibition curve with a large enough effect; inconclusive means small, poorly fitted or top-dose-only effect, or another doubt; inactive means no such curve, though single readings can be large or run the other way; further: potency means the concentration at half of the fitted maximal effect; on the % scale 0 is the no-effect control and ±100 the full control effect
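In quantitative HTS format, infected erythrocytes bearing luciferase-reporter parasites were treated for a single generation at 37 C. Luminescence after adding detection reagent served as the growth measure.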
SARS PLP yeast – inhibitors of SARS-CoV papain-like protease in yeast; 330,000 tested, 0.19% active; S. cerevisiae expressing SARS-CoV PLpro, growth rescue; Potency, µM (doses to about 32.9 µM), without a hit: at the highest dose activity, positive = growth rescue, most hits filed as activators; further: potency means the concentration at half of the fitted maximal effect; 0% is about no effect; nearly all actives have a fitted effect of over 55% in size
* = called active by the depositor; ? = inconclusive; . = no result given; [ ] = another dose, or the depositor's remark. Rows were chosen to be rich in hits. Some 21% of all compounds tested hit in one or more screens of this group. Unless noted, the call rests on the fitted dose curve.

SMILES	Cycloheximide cs	Shiga toxin inh	NS1 function inh	Pf growth 96h	Pf growth 48h	SARS PLP yeast
Cc1cc(C)n2nc(N)c(N=Nc3cccc(Cl)c3)c2n1	8	16	-8%	26%	3%	4%
CCN(CC)S(=O)(=O)c1ccc(/C=C/C(=O)NC2CCCCC2)cc1	6	-8	-3%	4.7µM*	?	1%
Cc1ccc(C)c(-c2cc(C(=O)Nc3nccs3)c3ccccc3n2)c1	11	2	-2%	1.9µM*	?	-2%
COc1cc(/C=N/NC(=O)CCC(=O)NCc2ccccc2)cc(OC)c1OC	-2	5	-14%	?	?	11%
COc1cccc(/C=C/C(=O)Nc2ccc3nc4n(c(=O)c3c2)CCCC4)c1OC	23	42*	.	?	2.1µM*	1%
O=C(Nc1cc(Cl)ccc1-n1cncn1)C1CC1	.	.	.	19%	1%	-4%
CCc1c(C)sc(NC(=O)c2ccco2)c1C#N	37*	69*	-54%	112%	60%	-13%
COc1cccc(C2Oc3ccccc3C3CC(c4cccs4)=NN32)c1 (configuration not stated)	51*	79*	-81%	36%	39%	-3%
Cc1cccc2nc(CSc3nc4[nH]ncc4c(=O)n3-c3ccccc3Cl)cc(=O)n12	14*	47	0%	9.3µM*	9.3µM*	29%
Cc1cc(C)c(S(=O)(=O)CCC(C)C)c(=O)[nH]1	-1	-2	-1%	?	5%	-1%
Cc1ccc(/C=C(\C#N)C(=O)NC(C)c2ccccc2)o1 (configuration not stated)	4	-9	-5%	?	36%	1%
O=C(CSc1ncn[nH]1)Nc1nnc(-c2ccccc2)s1	67*	91*	-25%	17%	.	0%
CN(C)S(=O)(=O)c1ccc(Cl)c(NC(=O)COC(=O)C2CSC3(C)CCC(=O)N23)c1 (configuration not stated)	-4	-3	-4%	2%	26%	0%
COc1ccc(C(=O)Cc2nnc(C)s2)cc1	48*	105*	11%	82%	99%	17%
N#Cc1cnn2ccc(-c3cc(N4CCOCC4)ccc3[N+](=O)[O-])nc12	-1	-4	.	64%	41%	-1%
O=C(NCCCN1CCOCC1)c1nn(-c2ccccc2)c(=O)c2ccccc12	.	.	.	-12%	83%	-2%
CCOC(=O)c1ccc(S(=O)(=O)Nc2nc3cc(S(=O)(=O)NC4=NCCCCC4)ccc3s2)cc1	-2	-5	.	13µM*	-1%	3%
O=C(NC1CCCC1)c1cc(-c2ccc(Cl)c(Cl)c2)on1	27*	45*	0%	48%	10%	1%
CC1CCCN(C(=O)CSc2nnc(-c3cccs3)o2)C1 (configuration not stated)	39*	64*	-3%	3%	140%	-2%
COc1cccc(NC(=O)Nc2cc(C)ccc2F)c1	27*	95*	-18%	14%	61%	23%
Cc1c(CN2CCC(n3nccc3NC(=O)C3CCOC3)CC2)[nH]c2ccccc12 (configuration not stated)	1	-16	-1%	-11%	11%	-2%
Cc1ccc(OCCCN(C)C)c(Br)c1	-6	-30	-6%	-23%	34%	8%
Fc1ccc(NC(=S)Nc2cccnc2)c(F)c1F	-2	19	.	17%	-12%[5.75 µM]	0%
CC1CN(C(=O)N2CCCCC2)CCN1C(=O)N1CCCCC1 (configuration not stated)	-2	-4	0%	?	18%	0%
NCCSC1CC(=O)N(c2ccc(Cl)c(Cl)c2)C1=O (configuration not stated)	16*	36	19%	?	45%	-5%
SMILES	Cycloheximide cs	Shiga toxin inh	NS1 function inh	Pf growth 96h	Pf growth 48h	SARS PLP yeast
CNC(=O)c1c(NC(=O)c2ccco2)sc2c1CCC2	31*	49	-24%	-66%	-6%	-4%
Cc1ccc(Nc2nc(N)c([N+](=O)[O-])c(NCCO)n2)cc1	13*	24	-4%	?	?	0%
Cc1cccc(C)c1OCC(=O)NNC(=S)NC(=O)C1CC1	-1	19	-119%	10µM*	?	-14%
CCOC(=O)C1CCCN(C(=S)Nc2cc(C)cc(C)c2)C1 (configuration not stated)	-2	-15	-4%	.	11%	-1%
O=C(Nc1ccccc1Br)c1ccc(N2CCCC2=O)cc1	.	.	.	165%	86%	-4%
CCOC(=O)c1ccc(NC(=S)NN)cc1	-3	8	.	?	?	12%
